Molecules are shown by their SMILES. The whole screen tested about 330,000 compounds, of which about 4,900 (1.5%) were called active. Many of the other results were omitted from the sample, so actives are more common in it than they were. A number with no mark means an inactive call.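 How the source made its calls: active means inhibition above the mean inhibition across the screen plus 3 SD (cut at about 25% in these data); inactive means the rest.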

In the assay the target is Platelet-activating factor acetylhydrolase (Homo sapiens) (UniProt Q13093). As to the kind of experiment: pPAFAH enzyme inhibitors, primary screen, biochemical, fluorescence polarization, human (AID 463082).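 Further: inhibitors block binding of the rhodamine activity-based probe so polarization drops; 0% = enzyme with DMSO and 100% = wells lacking pPAFAH.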 The note with it: recombinant pPAFAH, FP-rhodamine probe fluorescence polarization; at 3.39 µM; active compounds read high.
Platelet-activating factor acetylhydrolase (Homo sapiens), sequence (Q13093 whole entry, looked up): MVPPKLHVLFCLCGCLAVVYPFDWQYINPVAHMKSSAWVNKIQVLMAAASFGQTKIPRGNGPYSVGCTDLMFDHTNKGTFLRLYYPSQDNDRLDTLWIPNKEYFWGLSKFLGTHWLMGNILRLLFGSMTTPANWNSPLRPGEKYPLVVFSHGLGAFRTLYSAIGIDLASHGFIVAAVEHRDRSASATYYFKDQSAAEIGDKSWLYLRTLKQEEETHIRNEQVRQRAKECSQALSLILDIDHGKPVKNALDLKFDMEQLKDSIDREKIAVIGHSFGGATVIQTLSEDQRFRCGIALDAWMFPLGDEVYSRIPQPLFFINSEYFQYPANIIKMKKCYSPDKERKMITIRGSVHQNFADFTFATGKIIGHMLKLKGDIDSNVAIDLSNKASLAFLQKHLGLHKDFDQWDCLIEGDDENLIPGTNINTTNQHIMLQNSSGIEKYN
In general, inhibition refers to the relative decrease from the control value, in per cent. With `CN1CCN(c2ccc(S(=O)(=O)N3CCCCC3)cc2NC(=O)Cc2ccccc2F)CC1`, the inhibition was -3.62%.

For `COc1ccc(/C=C2/S/C(=N/N=C3\CC4CCC3(C)C4(C)C)NC2=O)cc1` (stereo unspecified), the inhibition was 5.69%. The figure for `CCOc1ccc(S(=O)(=O)Nc2ccc(C(=O)NCCCN3CCCC3=O)cc2)cc1` is -4.42%. Consider `O=C(CN1C(=O)/C(=C\c2ccccc2F)SC1=S)Nc1nc2ccccc2s1`, for which the inhibition is 7.09%. Consider `CN(C)S(=O)(=O)c1cccc(-c2nn(-c3ccccc3)cc2/C=C2\SC(=S)N(CC(=O)O)C2=O)c1`, for which the inhibition was 38.2% (active). To `CCN1CC=C2C(C#N)=C(N)C(C#N)(C#N)[C@H](c3ccoc3)[C@H]2C1` belongs 25.2% (active); to `CS/C(=C\C(=O)c1ccco1)Nc1ccccc1Cl`, 3.63%. Take `Cn1nc(C(C)(C)C)c([N+](=O)[O-])c1C(N)=O`: the inhibition is -0.25%. To `CC(C)N(C(=O)CSc1nnc(NC2CC2)s1)c1ccccc1` belongs -0.35%. To `O=C(N[C@@H]1C/C=C\C[C@@H](CC(=O)N(CCO)Cc2ccccc2)C(=O)N[C@H](Cc2ccccc2)COC1=O)OCC1c2ccccc2-c2ccccc21` belongs 7.18%; to `O=C(COC(=O)c1c(Cl)cccc1Cl)Nc1cccc(S(=O)(=O)NC2=NCCCCC2)c1`, 0.66%. To `CC1(OC(=O)C2CCCC2)C(=O)C=C2C=C(c3ccc(C#N)cc3)OC=C2C1=O` (stereo unspecified) belongs 52.5% (active); to `Cc1c(C)c2ccc(OCC(=O)N3CCC(C(=O)O)CC3)c(C)c2oc1=O`, -1.32%.

As for `COc1ccccc1NC(=O)Nc1nnc(Cc2ccc(F)cc2)s1`, the inhibition was 1.88%. Consider `c1ccc(C2CCC(N3CCC(N4CCCCC4)CC3)CC2)cc1` (stereo unspecified), for which the inhibition was 4.58%.

Turning to `CC(=O)Nc1ccc(S(=O)(=O)Nc2nc(-c3ccc(C(C)(C)C)cc3)cs2)cc1`, the inhibition was 25.1% (active).

`CN(c1ccccc1)c1ccc(/C=c2\s/c(=C(/C#N)C(=O)C(C)(C)C)n(Cc3ccco3)c2=O)cc1`: the inhibition was -0.46%. To `O=C(Nc1ccccc1)c1ccc2nsnc2c1` belongs -5.05%; to `Cc1ccc(C)c(S(=O)(=O)Nc2cc(C)on2)c1`, -1.93%; to `CC(C)(C)C(=O)OCc1nc(-c2ccc(O)c(O)c2)cs1`, 27.5% (active). To `COc1ccc(N(CC(=O)Nc2cc(OC)cc(OC)c2)S(=O)(=O)c2c(C)n[nH]c2C)cc1` belongs 1.91%; to `COCCn1c(=O)[nH]c(=O)c2cc(C(=O)c3cc(OC)ccc3O)cnc21`, -1.8%; to `CC(=O)c1ccc(S(=O)(=O)NCCC(=O)N2CCN(c3ccccn3)CC2)cc1`, -1.99%. The figure for `CN(C)c1ccc(N/C=C/C(=O)C(F)(F)F)cc1` is 42.4% (active). On to `O=C(CSc1ncnc2sccc12)NC1CCS(=O)(=O)C1` (stereo unspecified), for which the inhibition was 4.85%. Turning to `COCCNC(=O)c1snc2ccc(Cl)cc12`, the inhibition is -0.4%. For `O=C(COc1ccc(NC(=O)c2ccccc2[N+](=O)[O-])cc1)c1ccc(F)cc1`, the inhibition is 0.54%. The figure for `CCCCCCSc1ccc([C@@H]2[C@@H]3C(=O)N(CC)C(=O)[C@@H]3[C@]3(C(=O)OC)CCCCN23)cc1OC` is 26.9% (active). Regarding `O=C(NCCN1CCOC1=O)C1CCC(=O)N(CCc2ccc(Cl)cc2)C1` (stereo unspecified), the inhibition is 6.31%.

For `O=S(=O)(Nc1ncnc2sccc12)c1cccc(F)c1`, the inhibition was 12.2%.

For `O=C(COC(=O)Cc1ccc(F)cc1)Nc1cc(S(=O)(=O)N2CCOCC2)ccc1N1CCCC1`, the inhibition was 31% (active). Regarding `COCCN1C=C2C(=O)C(C)(OC(=O)C3CCCC3)C(=O)C=C2C=C1c1ccsc1` (stereo unspecified), the inhibition is 5.4%. In the case of `Cc1ccc2c(c1)nnc1nnc(SCC(=O)O)n12`, the inhibition is 2.74%. To `O=c1[nH]cnc2c1c(-c1ccccc1)cn2-c1ccc(F)cc1` belongs 29.6% (active); to `CC(C)N(C(=O)[C@H]1C[C@H](CC(=O)NCCC2=CCCCC2)C(=O)N2CCc3c([nH]c4cc(CCC(=O)N(C)C)ccc34)[C@]12C)C(C)C`, 16.4%; to `Cc1cc(=O)[nH]c(SCc2cccc(F)c2)n1`, -3.14%. `COc1ccc(C2=NN(c3nc4ccccc4s3)C(=O)C2)cc1`: the inhibition was 10.8%. For the molecule `CCc1cccc2c(=O)c(C(=O)NCCCOC)c[nH]c12`, the inhibition was 3.69%. On to `CCc1cccc(C)c1NC(=O)CSc1nnc(-c2ccco2)n1N`, for which the inhibition is -2.12%. The figure for `COc1ccc2c(-c3ccccc3)cc(SCC(=O)N(C)C3CCS(=O)(=O)C3)nc2c1` (stereo unspecified) is 34% (active).

As to `O=C(COC(=O)c1ccccc1F)Nc1cc(S(=O)(=O)N2CCOCC2)ccc1N1CCCC1`, the inhibition was 5.42%. To `Cc1cc(C)c2nc(SCC(=O)N(C)C3CCS(=O)(=O)C3)cc(C)c2c1` (stereo unspecified) belongs 4.97%; to `COc1ccc(NS(=O)(=O)c2ccc(O)c(C(=O)OCC(=O)NC3CCCCC3)c2)cc1`, 26.9% (active). The figure for `O=C(Nc1nnc(SCc2ccccc2Cl)s1)c1cccc([N+](=O)[O-])c1` is 22.8%; for `O=C(NCCN1CCOCC1)c1cccc(S(=O)(=O)Nc2ccc(F)cc2)c1` it is 22.9%; for `Cc1ccc(NS(=O)(=O)c2ccc(N/N=C/c3ccccc3OCC(=O)O)c([N+](=O)[O-])c2)c(C)c1` it is 88.4% (active). The figure for `COc1cc(NC(=O)CCS(=O)(=O)c2ccc3c(c2)oc(=O)n3C)cc(OC)c1` is 3.91%; for `N[C@@H](Cc1ccccc1)C(=O)N1CCC(C(=O)NCC(=O)Nc2ccc(F)cc2)CC1` it is 2.49%. Turning to `Cc1csc(SCC(=O)Nc2sccc2C#N)n1`, the inhibition was 11.3%. `COc1ccc(S(=O)(=O)N(C)CC(=O)N2CCCC2)cc1`: the inhibition is -1%. The figure for `Cc1ccc(NC(=O)CSc2nc(CSc3ccc(C)cc3)cc(=O)[nH]2)cc1` is 17.3%. Consider `COC(=O)c1ccc(COc2ccc(/C=C/C(=O)c3ccc(OC)c(CSCC(=O)O)c3)cc2OC)cc1`, for which the inhibition was 28.7% (active). The figure for `CCCCN1C(=O)/C(=C/C=C2/C=Cc3ccccc3N2CC)SC1=S` is -3.21%; for `CC(NS(=O)(=O)c1ccc(Br)cc1)C(=O)NCC1CCCO1` (stereo unspecified) it is 1.93%. With `Cc1cnc(C)c(N2CCN(C(=O)C3CCC(=O)N(CCc4cccc(F)c4)C3)CC2)n1` (stereo unspecified), the inhibition was 4.96%. As to `CC(=O)Nc1ccc(S(=O)(=O)Nc2ccc(N3CCOCC3)c(F)c2)cc1`, the inhibition is 5.29%. For `CC[C@]12c3[nH]c4cc(CCC(=O)N(C)C)ccc4c3CCN1C(=O)[C@@H](CC(=O)NCCCn1ccnc1)C[C@@H]2C(=O)N1CCN(C(=O)C2CC2)CC1`, the inhibition was -6.7%. As to `O=C(Nc1cccc(F)c1)c1cc(-c2ccco2)nc2ccccc12`, the inhibition is 16%. Take `Nc1nonc1-n1nnc(C(=O)N/N=C/c2ccc(Cl)cc2)c1-c1ccc2c(c1)OCO2`: the inhibition is 3.64%. The figure for `COc1ccc(C(=O)NC(=S)Nc2ccccc2N2CCN(S(C)(=O)=O)CC2)cc1OC` is 51.7% (active). Take `O=C(CN1C(=O)NC2(CCCC2)C1=O)Nc1cc(C(F)(F)F)ccc1N1CCOCC1`: the inhibition is 6.53%. On to `COc1ccccc1C(=O)N(Cc1ccc(C)o1)C1CCS(=O)(=O)C1` (stereo unspecified), for which the inhibition was 0.97%. For the molecule `CN(C)/C=N/c1cc(=O)n(C)c(=O)n1CC1CC1`, the inhibition was -0.49%.

In the case of `O=C1c2ccccc2NC(c2ccc(-c3cccc(Cl)c3)o2)N1O` (stereo unspecified), the inhibition was 7.56%. For `CC(Oc1ccc(Br)cc1)C(=O)NCC(c1ccco1)N1CCCCC1` (stereo unspecified), the inhibition was 1.84%. As to `CCN1C(=O)[C@@H]2[C@@H](c3ccc(-c4ccc(OC)cc4)c(OC)c3)N3CCC[C@@]3(C(=O)OC)[C@@H]2C1=O`, the inhibition is 2.25%. The figure for `COc1ccc(CCOC(=O)CNC(=O)c2ccc(Cl)cc2Cl)cc1` is -0.13%. The figure for `CC(Oc1ccccc1)C(=O)Nc1oc(-c2ccco2)c(-c2ccco2)c1C#N` (stereo unspecified) is 28.7% (active); for `N#CCc1c(C#N)c(N)nc(N2CCCC2)c1C#N` it is -3.2%.

Consider `O=C(/C=C/c1cccs1)c1cc(Cl)ccc1OC(=O)N1CCOCC1`, for which the inhibition is 42.8% (active). To `CC(=O)N1CCN(C(=O)c2cccc(S(=O)(=O)Nc3ccc(C)cc3)c2)CC1` belongs 19.9%.

Turning to `C=C1c2cccc(OC)c2O[C@H](C(=O)OCC)[C@@H]1CCCCCC`, the inhibition is 9.96%. As to `CN(C)C(=O)c1nc2ccc(Cl)cn2c1CNCc1cccc(OC(F)(F)F)c1`, the inhibition is 27.7% (active). The figure for `O=c1c2c(-c3ccccc3)ccnc2[nH]n1-c1ccccc1` is 16.9%; for `COc1ccccc1OCc1nnc(SCC(N)=O)n1-c1ccccc1` it is -7.86%. As for `COc1ccccc1C(CNC(=O)c1cccc(NS(=O)(=O)c2ccc(Br)cc2)c1)N(C)C` (stereo unspecified), the inhibition was 4.01%. Take `O=C(COC(=O)c1ccco1)NCc1ccc(Cl)cc1`: the inhibition is 0.66%. The figure for `CCOC(=O)c1sc(NC(=O)C2CSC3(C)CCC(=O)N23)nc1C` (stereo unspecified) is 0.96%; for `COc1ccc(CNC(=O)Cc2ccc(-c3ccccc3)cc2)cc1OC` it is 31.1% (active). To `Cc1ccc(S(=O)(=O)N2CCN(C(=O)COC(=O)c3c(C)cc(C)cc3C)CC2)c(C)c1` belongs 0.75%. The figure for `CCOCCCNC(=O)C(=O)NCCCOCC` is 7.96%; for `CC(Oc1cc2oc(=O)c3c(c2cc1Cl)CCCC3)C(=O)NCc1ccncc1` (stereo unspecified) it is 7.32%. Consider `CCCCNC(=O)CCn1c(=O)c2ccccc2n(Cc2cc(C)ccc2C)c1=O`, for which the inhibition is 1.95%. On to `CC/C(=N\NC(=O)c1ccccc1Cl)c1ccc(Br)s1`, for which the inhibition is 2.32%. For the molecule `O=C(Nc1ccccc1F)c1ccccc1-c1ccc(C(F)(F)F)cc1`, the inhibition is 0.76%.

As for `N#CC1=C(N)N(c2ccc(F)cc2)C(=O)C1`, the inhibition is -0.02%. For `O=C(CCCN1C(=O)/C(=C\c2ccco2)SC1=S)Nc1cccc2ccccc12`, the inhibition was 27.9% (active). The figure for `CCCN(CC(=O)Nc1ccccc1C)C(=O)c1ccc2[nH]c3c(c2c1)CC(C)CC3` (stereo unspecified) is 2.57%. To `NCCN1CCN2C(=O)CN(C(=O)c3ccccc3)CC12` (stereo unspecified) belongs 0.84%.

In the case of `CC(C)CC(=O)Nc1cc(C(F)(F)F)ccc1N1CCOCC1`, the inhibition was -1.9%. To `Cc1nn(C(C)C(=O)N2CCOCC2)c(=O)c2nn(-c3ccccc3)c(C)c12` (stereo unspecified) belongs -0.47%.

These data come from PubChem BioAssay AID463082 (The Scripps Research Institute Molecular Screening Center, 2010).
